This is an account of results in the supplement of paper PMC6555819.

For this test, the system named is LXRb:RXRa (NR concentration 270 nM, RXRa partner concentration 90 nM). As to the kind of experiment: PBM binding z-score (relative to random genomic background probes); higher = stronger binding; sequences stand for … in GC…GCGATTGACAGCGTAGAATGAAGG
Put shortly:
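Scanned fluorescence from custom Agilent 4×180K protein-binding microarrays was regression-normalized. Binding z-scores use random background probes as reference. Ligand-free nuclear receptor dimers were incubated on the arrays for 1 h and detected with antibodies against each partner (one per run).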
Take CCTTGCGGGTCACGAGGTTATAGCACGACGAGCG: the PBM binding z-score amounted to 3.71.
In turn, TCGAGTAGGTTACCAATGGGGCTTTCAGCTTTCT showed a PBM binding z-score of 0.62.
The sequence CGTCCAAGGACAAGGTCAGTGAAAGAGACTCGAA displayed a PBM binding z-score of 1.46.
The value for ATCTCTAGGTAAGACTCAGTTCAGAGAAGAACGC was -0.0123; that for TCTTGTAGATCAACAGGAGGTTAAGAAAGATCGA was 0.709; that for CCAGACAGGTGAGAAGGTAACTCAACCTCGATTA was 0.347.
Turning to CTACCAAGGTGAGCAAGGTCGTTGATTACTATTC, the PBM binding z-score came out at 0.949.
The value for AGTCAAAGTACACTAGGTAACGTAAGATTCAGCT was -0.273; that for CGAACTAGGTCAGAAAAGGACAGTGAAGGATGAT was 0.338.
Sequence TCATATAGGTAAATGCTAGCTGAAAGTCCGATCT registered a PBM binding z-score of 0.713.
The sequence TTACTAAGGTGAGCTGAGGTCGTTGATCCAACTC registered a PBM binding z-score of 1.04.
The value for ACTAGCAGGCCAAGTTTGGGTTACTCAAACAAAG was -0.296; that for TTACCAAGGTGAGCTGAGGACGTTGATCCAACTC was -0.542.
With ATCTCTAGGTAAAAGTTCAATGAATCCCGAGGAT the figure was 2.03.
The value for GTACCAAGGTGAATGGGTCGTTGATGAGTAGGCG was 0.0453.
CAGCCTAGGTCAGGGCCAGTATCGGAGGAACGTT came in with a PBM binding z-score of 0.354.
With CAAACTAGGTCAGGAGGTCAAAGTCCGCTTCCCG, the PBM binding z-score amounted to 4.39.
The value for TAGCCTAGGTCATTCGGGCCAGTATAGTGTCGGC was 2.35.
With ACAGACAGGCGAGTGAAGGTAACTCAGCTGGACG the figure was -0.649; with GGAACCAGGGCATTCGAGTTGATAGCATGGCGAT, 0.0646; with ATATGTAGGTTATCGGGTCAGTCAGTTTGCGCAT, 1.91.
With CCTTACGGGTCACTGACAGGTTATATCATTTGGA the figure was 3.82; with GCTCGGAGGACAAGGTCAAAGCTTTGTCCGTAGA, 3.14.
Regarding GCTAGTTGGTCAGTAAAAGGCCACACACCGGTCG, the PBM binding z-score is -0.23.
With CCTTACGGGTCACTGACCGGTTATAGCATTTGGA the figure was 4.04; with CCTACTGGGCCACGAAGGGTCATTGATTCAGTGA, 2.41.
With AGAATGAGGGCACGCTGAGTTGATAGCAGAGTAG the figure was 0.487; with GCTAACAGGCCATTTGGGTCACTCAATGACGGGC, 0.389; with TCGAGTAGGTTAGCGGCATTCAGAATGGCGTCGA, -0.653.
For TATACAGGGTTAAAGGCCAGAGTACGAATGTCGA, the PBM binding z-score turned out to be 1.91.
CGAACTAGGTCTTCCAGGACAGTGAATACATTGA showed a PBM binding z-score of -0.568.
With TTACCAAGGTGAGCTGAAGTCGTTGATCCAACTC the figure was -0.542; with CGTGCAAGGTCAAGGTCAGTGAAAGAGACTCGAA, 4.86; with CCGAGTAGGTTATGGGGCAATCAGGCAACGGTGA, 0.86.
GCAGACGGGTGAAACGCAGGTAACTCAGGGTGGC yielded a PBM binding z-score of -0.502.
With TATAGAGGGTCAAAGGCCAGAGTACGAATGTCGA the figure was 3.76.
The value for GATACAGGGTCAGCTATAGGCCAGAGTATGGAAA was 2.13; that for ATCTCTAGGTAAGACTCAGTTCAGGGAAGAACGC was 0.68.
With AATACAGGGTCATCGTAGGCCTGAGTACGCACAG the figure was 4.6.
TCTTGTAGATCACAGGTTAAGAAAGCCGAAGCCT registered a PBM binding z-score of 0.714.
